Measurements taken from the supplement of paper PMC10849652.
Of roughly 7,900 targets only a part is listed; those with a hit were picked by preference. About 0.6% of all pairs of compound and target were hits. A number with no mark means an inactive call.

Legend:
Experiment in all cases: log2 fold change, soluble protein after heating vs DMSO (PISA); higher = thermal stabilisation; K562 cells, 10 uM, 30 min; active = over 0.2 and 3.5 SD of the protein, either way, in both replicates (recomputed)
erlotinib = compound: C#Cc1cccc(Nc2ncnc3cc(OCCOC)c(OCCOC)cc23)c1 [erlotinib]
Outline: (§1)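 K562 cells at 2×10^6 cells/mL were treated with 10 μM compound for 30 min. Aliquots were heated for 3 min across 48°C-58°C, pooled, and extracted in PBS with 0.5% NP-40 at 4°C; soluble protein was the supernatant after 21,000xg for 90 min. Soluble protein was quantified by TMTpro 16plex LC-MS/MS with channel sums equalised, and reported as log2 fold change in thermal stability against DMSO controls, with values from duplicates.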

[1] = compound: C/C(=N\NC(=O)C1=CC(=CC=C1)S(=O)(=O)N2CCOCC2)/C3=C(C=CC(=C3)Cl)O
Outline: as §1

[2] = compound: C1=CC(=C(C=C1Cl)C2=NC3=NC=CN=C3C(=N2)NC4=CC=NC=C4)F
Outline: as §1

[3] = compound: C1=CC(=CC=C1C2=NC3=C(N2)C=C(C=C3)C(=O)N)OC4=CC=C(C=C4)Cl
Outline: as §1

[4] = compound: C1=CC2=C(C=CC(=C2)/C=C\3/C(=O)NC(=NCC4=CC=CS4)S3)N=C1
Outline: as §1

[5] = compound: C1=CC2=NC=CN=C2C=C1/C=C/3\C(=O)NC(=O)S3
Outline: as §1

[6] = compound: C1=CC=C(C=C1)C2=NC(=C(N2)C3=CC=NC=C3)C4=CC(=C(C=C4)Cl)O
Outline: as §1

[7] = compound: C1=CC=C2C(=C1)C3=NNC4=CC=CC(=C43)C2=O
Outline: as §1

[8] = compound: C1CCN(C1)C(=O)NC2=CC=CC(=C2)NC3=NC=C(C(=N3)NCCC4=CN=CN4)Br
Outline: as §1

[9] = compound: C1CN(CCC1(CC2=CC=C(C=C2)Cl)N)C3=NC=NC4=C3C=CN4
Outline: as §1

Chain of UniProt Q6P2E9 (Q6P2E9 whole entry, looked up): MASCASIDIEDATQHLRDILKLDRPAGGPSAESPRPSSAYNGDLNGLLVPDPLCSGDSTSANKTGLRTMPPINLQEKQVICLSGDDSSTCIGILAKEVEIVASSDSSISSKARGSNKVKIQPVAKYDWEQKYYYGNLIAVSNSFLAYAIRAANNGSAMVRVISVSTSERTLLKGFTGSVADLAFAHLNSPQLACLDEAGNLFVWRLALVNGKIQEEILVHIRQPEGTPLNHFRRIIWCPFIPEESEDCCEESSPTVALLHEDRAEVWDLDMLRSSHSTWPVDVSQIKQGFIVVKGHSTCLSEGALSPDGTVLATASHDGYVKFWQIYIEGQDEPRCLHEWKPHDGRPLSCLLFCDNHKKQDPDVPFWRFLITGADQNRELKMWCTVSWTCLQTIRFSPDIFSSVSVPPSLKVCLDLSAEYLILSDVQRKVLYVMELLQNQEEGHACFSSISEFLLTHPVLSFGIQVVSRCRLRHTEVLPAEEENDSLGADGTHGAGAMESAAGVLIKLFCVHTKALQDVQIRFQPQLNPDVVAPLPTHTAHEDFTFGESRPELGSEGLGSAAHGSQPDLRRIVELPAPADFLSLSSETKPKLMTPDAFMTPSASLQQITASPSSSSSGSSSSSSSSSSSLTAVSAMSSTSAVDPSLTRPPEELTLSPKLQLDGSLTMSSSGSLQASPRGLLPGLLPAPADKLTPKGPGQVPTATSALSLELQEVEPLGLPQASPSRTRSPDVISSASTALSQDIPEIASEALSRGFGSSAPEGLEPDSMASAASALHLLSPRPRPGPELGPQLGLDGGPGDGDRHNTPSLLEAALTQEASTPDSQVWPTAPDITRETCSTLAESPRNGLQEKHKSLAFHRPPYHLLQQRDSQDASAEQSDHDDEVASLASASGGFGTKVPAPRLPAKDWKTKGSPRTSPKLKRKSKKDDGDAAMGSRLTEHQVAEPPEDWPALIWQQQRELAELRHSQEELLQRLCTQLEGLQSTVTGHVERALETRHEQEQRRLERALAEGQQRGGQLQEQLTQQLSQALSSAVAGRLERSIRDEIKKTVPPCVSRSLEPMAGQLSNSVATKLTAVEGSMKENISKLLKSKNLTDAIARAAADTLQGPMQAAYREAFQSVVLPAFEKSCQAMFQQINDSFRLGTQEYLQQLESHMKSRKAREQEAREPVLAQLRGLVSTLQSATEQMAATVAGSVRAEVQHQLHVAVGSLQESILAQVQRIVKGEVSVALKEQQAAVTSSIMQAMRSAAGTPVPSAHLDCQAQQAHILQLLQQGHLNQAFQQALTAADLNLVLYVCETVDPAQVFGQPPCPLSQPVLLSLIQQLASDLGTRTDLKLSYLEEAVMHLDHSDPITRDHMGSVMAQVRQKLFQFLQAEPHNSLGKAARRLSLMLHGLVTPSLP
Chain of UniProt P07711 (P07711 whole entry, looked up): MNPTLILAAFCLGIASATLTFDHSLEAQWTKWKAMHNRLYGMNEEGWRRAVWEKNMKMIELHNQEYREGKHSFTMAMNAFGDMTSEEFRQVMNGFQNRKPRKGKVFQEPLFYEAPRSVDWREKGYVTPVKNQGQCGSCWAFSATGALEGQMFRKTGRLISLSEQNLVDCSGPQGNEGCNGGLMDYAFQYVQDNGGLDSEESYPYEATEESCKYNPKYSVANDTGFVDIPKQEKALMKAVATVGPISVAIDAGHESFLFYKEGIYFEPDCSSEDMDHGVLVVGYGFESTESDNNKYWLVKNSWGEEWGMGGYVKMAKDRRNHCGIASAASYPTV
Chain of UniProt Q96F86 (Q96F86 whole entry, looked up): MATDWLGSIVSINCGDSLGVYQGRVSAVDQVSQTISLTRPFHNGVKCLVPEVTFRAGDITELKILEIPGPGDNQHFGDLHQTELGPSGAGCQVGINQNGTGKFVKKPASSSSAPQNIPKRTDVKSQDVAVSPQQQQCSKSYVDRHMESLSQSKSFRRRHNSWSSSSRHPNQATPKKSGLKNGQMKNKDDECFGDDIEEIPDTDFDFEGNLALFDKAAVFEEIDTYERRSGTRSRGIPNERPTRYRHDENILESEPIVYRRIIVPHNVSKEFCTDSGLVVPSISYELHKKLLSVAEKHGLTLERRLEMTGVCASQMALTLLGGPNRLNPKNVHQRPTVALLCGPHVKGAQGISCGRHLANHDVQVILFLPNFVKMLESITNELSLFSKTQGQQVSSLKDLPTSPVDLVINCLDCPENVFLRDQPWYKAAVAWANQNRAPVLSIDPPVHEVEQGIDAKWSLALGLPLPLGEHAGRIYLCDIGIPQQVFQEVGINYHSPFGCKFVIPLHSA
Chain of UniProt Q9NQI0 (Q9NQI0 whole entry, looked up): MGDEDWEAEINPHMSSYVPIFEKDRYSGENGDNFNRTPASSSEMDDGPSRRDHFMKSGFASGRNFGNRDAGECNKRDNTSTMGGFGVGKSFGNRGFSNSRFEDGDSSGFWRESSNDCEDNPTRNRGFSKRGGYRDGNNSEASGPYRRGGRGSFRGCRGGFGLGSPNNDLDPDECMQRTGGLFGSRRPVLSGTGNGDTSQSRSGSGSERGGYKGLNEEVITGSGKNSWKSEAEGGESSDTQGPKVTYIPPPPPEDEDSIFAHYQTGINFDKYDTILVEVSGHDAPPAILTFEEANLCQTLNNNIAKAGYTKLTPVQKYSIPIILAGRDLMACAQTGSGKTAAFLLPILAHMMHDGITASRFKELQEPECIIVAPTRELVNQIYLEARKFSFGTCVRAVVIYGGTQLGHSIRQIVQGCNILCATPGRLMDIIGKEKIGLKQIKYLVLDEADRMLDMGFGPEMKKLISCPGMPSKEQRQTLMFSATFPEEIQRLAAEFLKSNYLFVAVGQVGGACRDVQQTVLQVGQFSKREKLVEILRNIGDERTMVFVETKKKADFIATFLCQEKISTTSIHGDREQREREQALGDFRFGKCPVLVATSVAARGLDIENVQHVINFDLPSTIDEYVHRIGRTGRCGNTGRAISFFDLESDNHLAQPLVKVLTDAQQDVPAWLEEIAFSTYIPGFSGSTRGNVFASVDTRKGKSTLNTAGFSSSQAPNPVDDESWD
Chain of UniProt P34913 (P34913 whole entry, looked up): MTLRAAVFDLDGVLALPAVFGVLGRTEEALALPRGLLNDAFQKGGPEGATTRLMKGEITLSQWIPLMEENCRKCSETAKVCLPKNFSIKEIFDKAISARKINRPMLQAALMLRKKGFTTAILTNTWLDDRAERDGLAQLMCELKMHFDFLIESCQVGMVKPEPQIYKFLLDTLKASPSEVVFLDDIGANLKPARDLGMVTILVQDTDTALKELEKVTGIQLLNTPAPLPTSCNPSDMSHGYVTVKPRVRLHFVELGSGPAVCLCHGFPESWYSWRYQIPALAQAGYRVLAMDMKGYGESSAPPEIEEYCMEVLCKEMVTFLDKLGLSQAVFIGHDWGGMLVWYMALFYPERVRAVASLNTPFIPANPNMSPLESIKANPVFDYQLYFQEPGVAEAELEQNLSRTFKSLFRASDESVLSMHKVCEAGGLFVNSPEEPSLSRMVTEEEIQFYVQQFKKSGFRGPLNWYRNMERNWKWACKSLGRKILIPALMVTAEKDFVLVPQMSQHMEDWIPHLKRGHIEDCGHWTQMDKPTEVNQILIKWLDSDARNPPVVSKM
Chain of UniProt O75822 (O75822 whole entry, looked up): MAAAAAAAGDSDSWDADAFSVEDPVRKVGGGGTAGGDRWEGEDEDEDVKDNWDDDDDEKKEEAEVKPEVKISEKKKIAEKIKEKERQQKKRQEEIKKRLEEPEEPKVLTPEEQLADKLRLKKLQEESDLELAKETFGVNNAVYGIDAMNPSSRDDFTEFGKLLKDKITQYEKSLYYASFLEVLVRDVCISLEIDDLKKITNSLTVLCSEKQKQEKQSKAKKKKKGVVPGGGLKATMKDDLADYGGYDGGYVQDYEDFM
Chain of UniProt Q5QP82 (Q5QP82 whole entry, looked up): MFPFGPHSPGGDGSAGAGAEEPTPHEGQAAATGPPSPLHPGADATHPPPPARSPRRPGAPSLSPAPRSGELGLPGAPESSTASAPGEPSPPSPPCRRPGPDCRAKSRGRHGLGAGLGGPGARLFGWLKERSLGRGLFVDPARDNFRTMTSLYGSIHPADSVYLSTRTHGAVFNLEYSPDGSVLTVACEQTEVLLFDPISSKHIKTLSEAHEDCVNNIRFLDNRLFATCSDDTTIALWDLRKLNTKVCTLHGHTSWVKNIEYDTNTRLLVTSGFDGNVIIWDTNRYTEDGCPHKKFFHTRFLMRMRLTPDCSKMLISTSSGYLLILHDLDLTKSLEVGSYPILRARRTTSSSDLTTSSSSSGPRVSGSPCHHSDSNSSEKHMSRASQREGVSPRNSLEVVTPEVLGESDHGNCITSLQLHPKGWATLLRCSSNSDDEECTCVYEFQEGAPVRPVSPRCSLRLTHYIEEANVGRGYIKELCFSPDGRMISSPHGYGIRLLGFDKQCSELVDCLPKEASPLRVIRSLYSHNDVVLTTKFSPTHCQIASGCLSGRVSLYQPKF
Chain of UniProt Q9NZN4 (Q9NZN4 whole entry, looked up): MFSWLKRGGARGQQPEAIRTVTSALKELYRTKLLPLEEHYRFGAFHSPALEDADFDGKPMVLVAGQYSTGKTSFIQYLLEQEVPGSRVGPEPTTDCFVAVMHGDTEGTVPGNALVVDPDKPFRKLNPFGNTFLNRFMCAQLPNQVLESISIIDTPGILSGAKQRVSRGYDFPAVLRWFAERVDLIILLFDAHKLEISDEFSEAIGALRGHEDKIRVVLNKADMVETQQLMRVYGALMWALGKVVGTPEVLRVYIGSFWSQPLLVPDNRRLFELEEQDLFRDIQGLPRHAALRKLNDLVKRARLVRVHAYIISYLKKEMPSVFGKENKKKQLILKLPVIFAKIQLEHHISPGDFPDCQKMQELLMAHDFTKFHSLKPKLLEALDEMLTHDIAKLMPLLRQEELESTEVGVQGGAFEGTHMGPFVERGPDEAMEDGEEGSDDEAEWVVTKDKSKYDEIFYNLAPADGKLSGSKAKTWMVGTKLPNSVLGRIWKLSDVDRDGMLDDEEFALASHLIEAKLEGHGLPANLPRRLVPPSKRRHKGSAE
Chain of UniProt Q15369 (Q15369 whole entry, looked up): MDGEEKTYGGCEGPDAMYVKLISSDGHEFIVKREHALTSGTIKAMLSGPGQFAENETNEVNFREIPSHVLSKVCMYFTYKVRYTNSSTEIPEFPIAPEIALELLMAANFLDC

Target	log2 fold change (erlotinib)	log2 fold change [1]	log2 fold change [2]	log2 fold change [3]	log2 fold change [4]	log2 fold change [5]	log2 fold change [6]	log2 fold change [7]	log2 fold change [8]	log2 fold change [9]
CTSZ (UniProt Q9UBR2)	0.053	-0.025	0.027	-0.047	-0.013	0.023	-0.017	0.073	0.057	0.09
CTSA (UniProt P10619)	-0.058	-0.065	0.001	-0.004	-0.053	0.018	0.04	0.003	0.021	0.051
DAG1 (UniProt Q14118)	0.055	0.067	-0.043	0	-0.038	-0.037	-0.154	-0.06	-0.009	0.035
DOCK8 (UniProt Q8NF50)	0.259	0.001	0.182	0.04	-0.092	-0.021	-0.046	0.059	-0.076	-0.071
DPP8 (UniProt Q6V1X1)	0.093	0.088	0.067	0	0.134	0.018	-0.067	-0.011	-0.003	0.008
DCAF6 isoform 3 (UniProt Q58WW2)	0.035	0	0.035	0.014	0.007	0.045	0.008	-0.036	0.042	0.055
CYP51A1 (UniProt Q16850)	-0.09	0.019	-0.248	-0.002	0.007	0.018	-0.096	0.089	0.014	0.137
EDC3 (UniProt Q96F86)	-0.023	0.156	0.009	0.043	-0.007	-0.227	-0.024	-0.057	-0.195	-0.376 (active)
EIF2S3 (UniProt P41091)	-0.028	-0.041	-0.18	-0.004	-0.023	-0.006	-0.037	0.015	-0.023	-0.06
DCAF16 (UniProt Q9NXF7)	0.051	0.042	0.036	0	-0.034	-0.002	-0.001	0.048	0.039	-0.127
DMAC1 (UniProt Q96GE9)	0.041	0.076	0.128	-0.002	0.059	-0.004	-0.04	-0.021	0.008	0.072
DHRS7B (UniProt Q6IAN0)	-0.039	0.07	0.011	0.009	0.027	0.012	0.144	0.034	-0.037	0.058
EXTL2 (UniProt Q9UBQ6)	0.051	0.018	-0.129	0.04	0.016	0.037	-0.031	0.062	-0.092	-0.119
EEA1 (UniProt Q15075)	0	-0.016	0.046	0.003	0.01	0.046	-0.046	-0.031	0.009	0.05
CTSL (UniProt P07711)	-0.005	-0.173	-0.036	-0.022	-0.203	0.019	-0.002	-0.041	-0.023	0.005
DYRK1A isoform 2 (UniProt Q13627)	0.034	0.039	-0.058	0.019	-0.095	-0.173	-0.027	-0.064	-0.093	-0.067
FAM50A (UniProt Q14320)	0.015	0.051	0.054	-0.017	-0.009	0.062	-0.019	-0.001	-0.026	-0.065
DFFB (UniProt O76075)	-0.015	0.103	0.022	0.035	0.101	0.016	0.037	-0.005	-0.305 (active)	-0.039
DIP2A (UniProt Q14689)	-0.002	0.07	0.055	0.103	-0.145	0.076	0.037	0.043	0.03	0.053
DBN1 isoform 3 (UniProt Q16643)	-0.095	-0.047	-0.028	0.039	-0.074	0.02	0.021	-0.029	0.089	0.041

Target	log2 fold change (erlotinib)	log2 fold change [1]	log2 fold change [2]	log2 fold change [3]	log2 fold change [4]	log2 fold change [5]	log2 fold change [6]	log2 fold change [7]	log2 fold change [8]	log2 fold change [9]
EEF1A1 (UniProt P68104)	-0.083	0.119	0.051	0.062	-0.062	-0.343	0.195	0.135	-0.055	0.122
FAF2 (UniProt Q96CS3)	0.009	0.078	-0.003	0.02	0.049	0.03	0.15	0.009	0.035	0.004
DHFR (UniProt P00374)	0.156	0	-0.176	-0.144	0.03	0.043	0.055	0.049	-0.047	-0.015
DHCR24 (UniProt Q15392)	0.393	0.068	-0.151	0.092	0.081	-0.024	0.03	-0.009	-0.066	-0.074
F5 (UniProt P12259)	-0.122	0	-0.002	0.061	-0.096	-0.054	-0.018	-0.064	0	0.052
DMXL1 (UniProt Q9Y485)	0.059	0.071	-0.006	0.006	0.068	-0.001	0.024	-0.02	0.019	0.034
EIF4G1 isoform 8 (UniProt Q04637)	-0.092	0.128	-0.065	0.011	-0.036	-0.089	-0.099	-0.246	-0.197	-0.28
FADS1, A0A0A0MR51	0.016	-0.11	-0.049	-0.134	0.09	0.05	0.231 (active)	-0.008	-0.006	0.002
FAM117A (UniProt Q9C073)	0.127	0.054	-0.056	0.053	-0.279 (active)	-0.101	-0.041	-0.129	-0.143	-0.121
DDX4 (UniProt Q9NQI0)	0.576	-0.071	-0.23	-0.056	0.006	0	-0.305	0.006	0.053	-0.273
DNAJB12 (UniProt Q9NXW2)	-0.039	-0.001	0.003	0.102	0.004	0.032	0.006	-0.064	0.044	0.033
EMD (UniProt P50402)	0.025	0.002	-0.078	0.056	0.008	0.033	-0.011	-0.072	0.031	0.074
EIF3J (UniProt O75822)	0.056	-0.004	0.068	-0.033	0.012	0.048	0.101	0.021	0.009	-0.01
EIF4E isoform 2 (UniProt P06730)	0.084	-0.035	0.056	-0.073	0.01	0.168	0.074	0.152	0.181	0.146
EEF1D isoform 2 (UniProt P29692)	0	0.031	0.016	-0.028	0.025	0.02	-0.03	0.021	0.048	-0.055
DNAJC7 (UniProt Q99615)	0.02	0.065	0.061	-0.002	0.014	0.024	0.013	0.023	0.005	-0.043
EEF1AKNMT (UniProt Q8N6R0)	0.063	0.15	0.008	-0.022	0.114	0.013	0.091	0.058	0.023	-0.061
EEF1B2 (UniProt P24534)	-0.006	0.033	-0.028	-0.058	0.008	-0.036	0.027	0.02	0.064	-0.058
ERCC2 (UniProt P18074)	0.04	0.049	0.2	0.033	0.041	-0.051	0.014	-0.054	-0.005	0.036
DUS3L (UniProt Q96G46)	-0.073	0.025	0.118	0.059	0.016	0.037	0.042	-0.001	-0.043	0.078

Target	log2 fold change (erlotinib)	log2 fold change [1]	log2 fold change [2]	log2 fold change [3]	log2 fold change [4]	log2 fold change [5]	log2 fold change [6]	log2 fold change [7]	log2 fold change [8]	log2 fold change [9]
EIF4A1 (UniProt P60842)	0.036	0.049	0.047	-0.023	0.016	-0.021	0.007	0.035	-0.039	0.054
EPHX2 (UniProt P34913)	-0.01	0.213	-0.008	0.2	0.09	-0.004	0.038	-0.032	0.123	-0.001
DNAJB1 (UniProt P25685)	0.005	0.017	0.012	0.008	0.024	0.053	0.024	-0.025	-0.019	0.009
DDOST (UniProt P39656)	-0.033	0.003	0.004	-0.014	-0.085	0.014	0.253 (active)	0.012	-0.002	-0.003
EGLN1 (UniProt Q9GZT9)	0.035	-0.355 (active)	0.075	-0.035	0.043	-0.08	0.021	-0.02	0.01	-0.003
DCTN1 isoform 4 (UniProt Q14203)	0.04	0.031	-0.053	-0.033	0.037	-0.009	-0.023	0.05	0.046	-0.072
FADS3 (UniProt Q9Y5Q0)	0.03	-0.005	0.104	0.017	0.064	0.058	0.04	0.001	-0.055	0.05
DHX16 (UniProt O60231)	0.01	0.05	0.224	0.027	0.007	-0.01	0.014	0.013	-0.044	0.024
DNAAF2 (UniProt Q9NVR5)	0.046	0.021	0.108	-0.003	0.01	0.016	-0.018	-0.025	0.021	-0.025
ELOC (UniProt Q15369)	-0.055	0.124	0.066	0.017	0.117	0.048	0.075	0.009	-0.016	-0.024
EHD2 (UniProt Q9NZN4)	-0.044	0.025	0.013	-0.077	0.007	-0.01	-0.003	0.01	-0.008	0.041
FAM3A (UniProt P98173)	-0.064	0.118	-0.067	0.029	0.059	0.082	0.083	-0.05	-0.044	0.059
CTSV (UniProt O60911)	0.043	-0.105	0.023	-0.054	0.035	-0.004	0.024	0.023	0.04	0.022
CTSC (UniProt P53634)	-0.002	0.016	0.022	-0.031	0.014	0.004	0.028	0.009	-0.02	0.138
DCAF10 (UniProt Q5QP82)	0.01	0.014	0.021	0.029	-0.038	0.064	-0.077	-0.013	0.029	0.006
EDC4 (UniProt Q6P2E9)	-0.045	0.1	-0.058	0.017	-0.177	-0.069	-0.035	-0.151	-0.023	-0.041
EXOC1 (UniProt Q9NV70)	0.057	0.163	-0.104	-0.05	0.17	0.013	0.051	0.054	-0.044	-0.073
EIF3J isoform 2 (UniProt O75822)	0.094	-0.093	0.029	0.005	0.14	-0.042	–	-0.138	0.143	0
DHRS1 (UniProt Q96LJ7)	-0.045	0.995 (active)	-0.02	-0.105	0.353	-0.034	0.813 (active)	-0.163	-0.163	-0.021
EIF4E2 (UniProt O60573)	0.013	0.056	-0.026	-0.045	-0.007	-0.054	-0.111	-0.009	-0.032	-0.008
